From PubChem BioAssay AID1021 (Emory University Molecular Libraries Screening Center, 2008)
The campaign covered roughly 220,000 compounds. About 2,100 (0.95%) were called active. The list comes from a sample in which actives are over-represented; it also holds similar structures and randomly drawn compounds. Unmarked numbers belong to inactive results.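 How the source made its calls: active means compounds that cut the binding signal by more than half at the single screening dose; inactive means the rest.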

target: Induced myeloid leukemia cell differentiation protein Mcl-1 (Homo sapiens) (UniProt Q07820); assay: disruptors of Mcl-1 and Bid BH3 peptide – biochemical, TR-FRET, 1536-well, primary screen (AID 1021); conditions: TR-FRET Mcl-1/Bid-Dy647 peptide binding, at 21.7 µM, stronger effect = higher value;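 further: His-tagged Mcl-1 with europium anti-His antibody binding Bid BH3 peptide; 0% = Mcl-1 plus peptide wells and 100% = peptide-only wells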
Sequence (Q07820 whole entry, looked up): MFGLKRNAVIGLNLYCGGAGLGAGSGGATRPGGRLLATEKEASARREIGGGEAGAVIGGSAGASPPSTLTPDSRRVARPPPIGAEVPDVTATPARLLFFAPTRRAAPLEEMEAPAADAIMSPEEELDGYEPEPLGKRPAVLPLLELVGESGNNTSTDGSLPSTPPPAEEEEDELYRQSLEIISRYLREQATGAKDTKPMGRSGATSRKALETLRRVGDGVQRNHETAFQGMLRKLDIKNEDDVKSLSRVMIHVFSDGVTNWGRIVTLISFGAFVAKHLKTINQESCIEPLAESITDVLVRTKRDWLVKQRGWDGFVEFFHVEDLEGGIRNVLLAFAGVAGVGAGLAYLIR

Compound	inhibition
CC(=O)Oc1cccc(N2C(=O)C3CC=C(Cl)CC3C2=O)c1 (stereo not drawn)	-19.4%
N#Cc1c(N)nc2c(c1N)CC(C(F)(F)F)O2 (stereo not drawn)	1.45%
CN(c1ccccc1)S(=O)(=O)c1ccc(Cl)c(C(=O)OCC(=O)NCc2ccco2)c1	-33.3%
N#CCC(=O)N/N=C/c1cn(Cc2ccc3ccccc3c2)c2ccccc12	25.7%
COc1ccc(C(=O)OCC(=O)NCC2CCCO2)cc1[N+](=O)[O-] (stereo not drawn)	-15.9%
O=c1[nH]nc(SCCS(=O)(=O)c2ccc(F)cc2)n1-c1ccccc1C(F)(F)F	-37.5%
CCOC(=O)c1cnc(COc2ccccc2Cl)[nH]c1=O	7.19%
Nc1nc(SCc2ccccc2Cl)n[nH]1	-6.93%
C#CCOCCOCCOCCNc1nc(N2CCN(C(=O)[C@H](Cc3ccc(O)cc3)n3cc(C(N)CC(C)C)nn3)CC2)nc(N2CCN(C(=O)[C@H](CCC(=O)O)n3cc(C(N)[C@H](C)CC)nn3)CC2)n1 (stereo partly drawn)	2.45%
CC1=CC2=NC(=O)CC(C)(C(=O)N(CC(=O)NC(C)(C)C)Cc3ccccc3)N2C=C1 (stereo not drawn)	-15.8%
Cc1ccc2c(c1)C1CN(C)CCC1N2C(=S)Nc1ccc(OC(F)F)cc1 (stereo not drawn)	-15.3%
O=C(Cn1nnc(-c2ccccc2)n1)N/N=C/c1ccc(-c2ccc(Cl)cc2)o1	61% (active)
N#Cc1cccc(NC(=O)COC(=O)c2ccccc2C(=O)c2ccc(Cl)c([N+](=O)[O-])c2)c1	-7.05%
O=C(CN1CCCCCC1)NCCN1C(=O)S/C(=C\c2ccccc2Cl)C1=O	-7.27%
C/C(=N\Nc1cccc(C(=O)O)c1)c1ccc2c(c1)Nc1ccccc1S2	92% (active)
Cc1ccc(COc2ccc(C(=O)NN)cc2)cc1	67.1% (active)
CN1C2CCC1/C(=C\c1ccccc1Cl)C(=O)/C2=C\c1ccccc1Cl	7.72%
CC1(C)CC(=O)C=C(Nc2ccccc2)C1	-54%
O=C(Nc1nnc(SCc2ccccc2)s1)c1ccco1	-46.6%
O=c1[nH]c2cccnc2n1-c1ccc([N+](=O)[O-])cc1	-13.5%

Compound	inhibition
NC1=NC[C@@H](Cc2ccc(O)cc2)N1CC1CCCCC1	-44.1%
COc1ccc(CN2CCCC(CNC(=O)c3ccc(F)cc3)C2)cc1OC (stereo not drawn)	-22.9%
O=C(Nc1ccc2c(c1)OCO2)c1ccc(N2C(=O)c3ccccc3C2=O)cc1	56.4% (active)
NCC(=O)c1cccc2ccc[n+]([O-])c12	-13.8%
Cn1c(CSCC(=O)Nc2ccccc2)nnc1SCc1ccccc1	1.29%
Cc1ccc(N2CCN(C3=NC(=O)/C(=C\c4cccs4)S3)CC2)cc1	97.7% (active)
Cc1ccc2[nH]c3c(=O)n(Cc4ccccn4)cnc3c2c1	14.7%
CCNCCC(=O)N1c2ccccc2Sc2ccc(NC(=O)OCC)cc21	-12.2%
COc1ccccc1NC(=O)/C=C/C(=O)O	-31.9%
O=[N+]([O-])c1cccc(C2=NCCS2)c1	-9.78%
CCOC(=O)N1CCN(C(=O)c2ccc(S(=O)(=O)c3ccc(C)cc3)c(NC(C)=O)c2)CC1	-11.4%
CC(=O)Nc1ccc(N2C(=O)C3C4CC(=O)C(c5ccccc54)C3C2=O)cc1 (stereo not drawn)	-11.5%
COc1ccc(C(=O)NCC(=O)N/N=C/c2ccc([N+](=O)[O-])o2)cc1OC	-51.1%
Oc1ccccc1N1CCN(c2ncnc3sc(-c4ccccc4)cc23)CC1	-18.1%
[O-][N+]12CCCCC1CCCC2CO (stereo not drawn)	-0.58%
O=C(NCCc1ccccn1)c1cccnc1Oc1ccc(Cl)cc1	-2.11%
COc1ccccc1C1C(C#N)=C(N)Oc2c1c(-c1ccccc1)nn2-c1ccccc1 (stereo not drawn)	97.3% (active)
O=C(Nc1ccc2c(c1)C(=O)OC2)Nc1cccc2ccccc12	-19.5%
Cc1noc(C)c1S(=O)(=O)Nc1ccc(C(=O)N2CCN(c3ccc(F)cc3)CC2)cc1	-10.6%
O=C(COC(=O)Cn1cnc2ccccc21)Nc1cccc2c1C(=O)c1ccccc1C2=O	52.5% (active)

Compound	inhibition
Cc1cc(/C=C2/C(=N)N3C(=NC2=O)SN=C3S(C)(=O)=O)c(C)n1-c1ccccc1	-35.9%
CC(C)c1ccc2c(c1)c(SC(C)(C)C)c(CC(C)(C)C(=O)O)n2Cc1ccc(Cl)cc1	83.2% (active)
O=C(CN1CCN(Cc2ccccc2)CC1)NC(c1ccccc1)c1ccccc1	26.9%
O=[N+]([O-])c1ccc(N2CCSCC2)cc1O	-15.7%
CCOC(=O)c1c(NC(=O)c2cccs2)sc(C)c1C	-14.7%
CCOC(=O)c1c(NC(=S)Nc2ccccc2C)sc2c1CCC2	-25.3%
O=C(N/N=C/c1ccc(Br)o1)c1cncc(Br)c1	-13.1%
Cc1ccc(S/C(=N\S(=O)(=O)c2ccc(Cl)cc2)c2ccccc2)cc1	61.7% (active)
CCC(C)(C)NC(=O)C1c2ccccc2Oc2ccccc21	-5.83%
CN(Cc1ccccn1)Cc1nc(-c2ccc(Cl)cc2)no1	3.34%
O=c1[nH]c2ccccc2n2c(-c3ccccc3)nnc12	64.9% (active)
Cc1ccc(S(=O)(=O)/N=C(/Nc2ccccn2)c2ccc(Cl)cc2)cc1	1%
Cc1cc(=O)oc2c(C(=O)c3ccccc3)c(OCC(N)=O)ccc12	-15.3%
COc1ccc2c(c1)C(C)=CC(C)(C)N2C(=O)CNCc1ccc2c(c1)OCO2	62% (active)
Cc1ccc(-c2nc3ccccc3[nH]c2=O)cc1	-0.25%
Cc1c(/C=N\NC(=O)c2cc3ccccc3o2)c2ccccc2n1C	-24.8%
O=C(C[n+]1ccc2c(c1)nnn2-c1ccccc1)c1ccc(Cl)cc1	-1.27%
CC(Sc1nc(-c2ccccc2)cc(C(F)(F)F)n1)C(=O)Nc1ccc2c(c1)OCO2 (stereo not drawn)	-32.5%
